According to PubChem BioAssay:

target: Tumor necrosis factor receptor superfamily member 10B (Homo sapiens) (UniProt O14763); experiment: viability loss of caspase-8 NB7 cells with TRAIL – with/without TRAIL, luminescence panel, confirmation (AID 651596); details: NB7 neuroblastoma + caspase-8, TRAIL sensitization, NB7 Caspase-8, with TRAIL, mean of runs, at 10 µM, stronger effect = higher value
Sequence (O14763 whole entry, looked up): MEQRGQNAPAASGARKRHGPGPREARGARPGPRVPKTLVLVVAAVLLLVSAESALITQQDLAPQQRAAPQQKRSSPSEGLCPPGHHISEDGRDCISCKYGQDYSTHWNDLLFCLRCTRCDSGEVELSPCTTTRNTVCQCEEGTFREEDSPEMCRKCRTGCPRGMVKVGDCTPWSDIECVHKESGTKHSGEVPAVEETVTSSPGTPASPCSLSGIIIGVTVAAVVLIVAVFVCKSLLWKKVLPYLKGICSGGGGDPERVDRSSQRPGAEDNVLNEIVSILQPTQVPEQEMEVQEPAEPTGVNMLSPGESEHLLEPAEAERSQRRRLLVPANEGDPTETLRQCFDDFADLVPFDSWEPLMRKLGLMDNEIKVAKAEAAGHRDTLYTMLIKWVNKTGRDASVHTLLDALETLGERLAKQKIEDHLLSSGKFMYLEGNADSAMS

Going from O=C(OCn1ncc(Cl)c(Cl)c1=O)c1ccccc1Cl to CCC(=O)Nc1cc2nn(-c3ccccc3)nc2cc1Cl, the activity falls from 99.1% to 67.5%.

Compared with CC(=O)c1ccc(N2CCN(c3ccc4cc(S(=O)(=O)N5CCC(C)CC5)ccc4n3)CC2)cc1, Cc1ccc2cc(NC(=O)c3ccccc3)ccc2n1 is lower in activity: 56.4% for the first, 55% for the second.

Going from Cc1ccc(CS(=O)(=O)c2ncc(Cl)c(C(=O)Nc3nnc(C(C)C)s3)n2)cc1 to Cc1ccc(C(=O)Nc2ccc3ncccc3c2)cc1, the activity rises from 67.5% to 93.4%.

First: O=C(CCl)N(Cc1ccccc1)c1ccccc1
Second: O=C(Nc1nc2ccccc2[nH]1)c1cc2ccccc2o1
The activity of the first is higher: 99% for the first, 87.2% for the second.

Compared with Cc1onc(-c2ccccc2Cl)c1C(=O)O/N=C(\N)c1ccccc1, COc1ccc(C(=O)O/N=C(\N)c2ccccn2)c(OC)c1 is lower in activity: 99% for the first, 75.5% for the second.

Going from COc1ccc(C(=O)Nc2ccc3c(c2)OCCO3)cc1 to Cc1ccc(C(=O)Nc2ccc3c(c2)OCCO3)cc1, the activity rises from 77.6% to 90.4%.

Going from CC1(C)N=C(N)N=C(N)N1c1ccc(OCC(=O)Nc2ccccc2)c(Cl)c1 to CN(C)c1cccc(C(=O)Nc2nc3ccccc3[nH]2)c1, the activity rises from 78.5% to 90.2%.

First: COc1ccc(C(=O)Nc2ccccc2C(N)=O)cc1
Second: CCCc1ccc(C(=O)NC(=O)c2ccccc2O)cc1
The activity of the first is lower: 56.5% for the first, 78.6% for the second.

Compared with Cc1ccc(/C=N/Nc2nnc(Cl)c3ccccc23)cc1, Cc1ccc(-c2cc3onc(-c4ccccc4)c3c(=O)n2C)cc1 is lower in activity: 82.6% for the first, 75% for the second.

First: O=C(CSc1nnc(NC(=O)c2ccccc2)s1)NCC1CCCO1 (stereo not given)
Second: O=C(Nc1nc2ccccc2s1)c1ccc(OCC2CCCO2)cc1 (stereo not given)
The activity of the first is lower: 60.9% for the first, 73.5% for the second.

Compared with c1c2c(cc3sc(N4CCCCC4)nc13)OCO2, O=C(Nc1ccc2c(c1)OCO2)N1CCN(Cc2ccco2)CC1 is higher in activity: 56% for the first, 78.8% for the second.

Going from O=C(Nc1ccc2c(c1)OCCO2)c1ccc(Cl)cc1Cl to CN(C)CCCN(C(=O)c1cc2cc([N+](=O)[O-])ccc2s1)c1nc2cc3c(cc2s1)OCCO3, the activity rises from 72.8% to 92.2%.

Going from COc1cccc(C(=O)Oc2c(CN3CCOCC3)cc(Cl)c3cccnc23)c1 to COc1ccc(NC(=O)N2CCc3ccccc32)cc1, the activity rises from 49% to 64.4%.

Going from CCOc1ccc(-n2c(SCC(N)=O)nc3c([nH]c4ccccc43)c2=O)cc1 to CCCOc1ccc(-c2cn3ccccc3n2)cc1, the activity rises from 59.4% to 92.7%.

Going from CCCc1cc(=O)[nH]c(SCC(=O)c2c(N)n(CC(C)C)c(=O)n(C)c2=O)n1 to CCN(Cc1ccccc1)S(=O)(=O)c1ccc(C(=O)N(CCCN(C)C)c2nc3cc(C)cc(C)c3s2)cc1, the activity falls from 80.5% to 23.3%.

Compared with C#Cc1cccc(Nc2nc(NCc3ccccc3OC)nc3ccsc23)c1, COc1ccc2oc(=Nc3ccccc3)c(-c3nc4ccccc4[nH]3)cc2c1 is higher in activity: 52.1% for the first, 52.8% for the second.

Going from Cc1ccc(Cl)cc1N1CCN(C(=O)c2noc(C)c2[N+](=O)[O-])CC1 to O=S(=O)(c1ccccc1)c1nnn2c1nc(NC1CCN(Cc3ccccc3)CC1)c1ccccc12, the activity falls from 99.3% to 97.9%.

Going from Oc1cccc2ccc(Nc3ccccn3)nc12 to Nc1nc2ccccc2n1C(=O)c1ccc(F)cc1, the activity rises from 88.8% to 91.5%.

Compared with CC[C@H]1CN2CCc3cc(OC)c(OC)cc3C2C[C@@H]1C[C@H]1NCCc2cc(OC)c(OC)cc21 (stereo not given in full), CC(C)(C)OC(=O)NCc1ccc(NC(=O)c2nc[nH]c2C(=O)NCCCNC(=O)c2[nH]cnc2C(=O)Nc2ccc(CNC(=O)OC(C)(C)C)cc2)cc1 is higher in activity: 70% for the first, 87.7% for the second.

Going from C#Cc1ccc([C@H]2C=C(C(=O)Nc3ccccc3)O[C@@H](OCc3ccc(CO)cc3)C2)cc1 to c1ccc(COc2ncnc3c2ncn3CCCNCC(c2ccccc2)c2ccccc2)cc1, the activity falls from 92% to 18.2%.

test system: not listed separately; experiment: as above; details: NB7 neuroblastoma + caspase-8, without TRAIL, NB7 Caspase-8, without TRAIL, mean of runs, at 10 µM

Going from O=C(OCn1ncc(Cl)c(Cl)c1=O)c1ccccc1Cl to CCC(=O)Nc1cc2nn(-c3ccccc3)nc2cc1Cl, the activity falls from 99.3% to 65.9%.

First: CC(=O)c1ccc(N2CCN(c3ccc4cc(S(=O)(=O)N5CCC(C)CC5)ccc4n3)CC2)cc1
Second: Cc1ccc2cc(NC(=O)c3ccccc3)ccc2n1
The activity of the first is lower: 19.2% for the first, 43.6% for the second.

Compared with Cc1ccc(CS(=O)(=O)c2ncc(Cl)c(C(=O)Nc3nnc(C(C)C)s3)n2)cc1, Cc1ccc(C(=O)Nc2ccc3ncccc3c2)cc1 is higher in activity: 59.3% for the first, 92.9% for the second.

First: O=C(CCl)N(Cc1ccccc1)c1ccccc1
Second: O=C(Nc1nc2ccccc2[nH]1)c1cc2ccccc2o1
The activity of the first is higher: 98.9% for the first, 87% for the second.

Going from Cc1onc(-c2ccccc2Cl)c1C(=O)O/N=C(\N)c1ccccc1 to COc1ccc(C(=O)O/N=C(\N)c2ccccn2)c(OC)c1, the activity falls from 98.1% to 83.2%.

Going from COc1ccc(C(=O)Nc2ccc3c(c2)OCCO3)cc1 to Cc1ccc(C(=O)Nc2ccc3c(c2)OCCO3)cc1, the activity rises from 70% to 90.2%.

First: CC1(C)N=C(N)N=C(N)N1c1ccc(OCC(=O)Nc2ccccc2)c(Cl)c1
Second: CN(C)c1cccc(C(=O)Nc2nc3ccccc3[nH]2)c1
The activity of the first is higher: 82.3% for the first, 78.5% for the second.

Compared with COc1ccc(C(=O)Nc2ccccc2C(N)=O)cc1, CCCc1ccc(C(=O)NC(=O)c2ccccc2O)cc1 is higher in activity: 56.2% for the first, 75.5% for the second.

Going from Cc1ccc(/C=N/Nc2nnc(Cl)c3ccccc23)cc1 to Cc1ccc(-c2cc3onc(-c4ccccc4)c3c(=O)n2C)cc1, the activity falls from 73.8% to 72.3%.

Compared with O=C(CSc1nnc(NC(=O)c2ccccc2)s1)NCC1CCCO1 (stereo not given), O=C(Nc1nc2ccccc2s1)c1ccc(OCC2CCCO2)cc1 (stereo not given) is higher in activity: 63.2% for the first, 67% for the second.

Compared with c1c2c(cc3sc(N4CCCCC4)nc13)OCO2, O=C(Nc1ccc2c(c1)OCO2)N1CCN(Cc2ccco2)CC1 is higher in activity: 44.2% for the first, 75.2% for the second.

First: O=C(Nc1ccc2c(c1)OCCO2)c1ccc(Cl)cc1Cl
Second: CN(C)CCCN(C(=O)c1cc2cc([N+](=O)[O-])ccc2s1)c1nc2cc3c(cc2s1)OCCO3
The activity of the first is lower: 66.6% for the first, 83% for the second.

Compared with COc1cccc(C(=O)Oc2c(CN3CCOCC3)cc(Cl)c3cccnc23)c1, COc1ccc(NC(=O)N2CCc3ccccc32)cc1 is higher in activity: 60.3% for the first, 64% for the second.

First: CCOc1ccc(-n2c(SCC(N)=O)nc3c([nH]c4ccccc43)c2=O)cc1
Second: CCCOc1ccc(-c2cn3ccccc3n2)cc1
The activity of the first is lower: 56.5% for the first, 91.2% for the second.

First: CCCc1cc(=O)[nH]c(SCC(=O)c2c(N)n(CC(C)C)c(=O)n(C)c2=O)n1
Second: CCN(Cc1ccccc1)S(=O)(=O)c1ccc(C(=O)N(CCCN(C)C)c2nc3cc(C)cc(C)c3s2)cc1
The activity of the first is higher: 83.7% for the first, -11.7% for the second.

Going from C#Cc1cccc(Nc2nc(NCc3ccccc3OC)nc3ccsc23)c1 to COc1ccc2oc(=Nc3ccccc3)c(-c3nc4ccccc4[nH]3)cc2c1, the activity rises from 37.5% to 55%.

First: Cc1ccc(Cl)cc1N1CCN(C(=O)c2noc(C)c2[N+](=O)[O-])CC1
Second: O=S(=O)(c1ccccc1)c1nnn2c1nc(NC1CCN(Cc3ccccc3)CC1)c1ccccc12
The activity of the first is higher: 97.1% for the first, 48.9% for the second.

Compared with Oc1cccc2ccc(Nc3ccccn3)nc12, Nc1nc2ccccc2n1C(=O)c1ccc(F)cc1 is lower in activity: 95.5% for the first, 91% for the second.

Going from CC[C@H]1CN2CCc3cc(OC)c(OC)cc3C2C[C@@H]1C[C@H]1NCCc2cc(OC)c(OC)cc21 (stereo not given in full) to CC(C)(C)OC(=O)NCc1ccc(NC(=O)c2nc[nH]c2C(=O)NCCCNC(=O)c2[nH]cnc2C(=O)Nc2ccc(CNC(=O)OC(C)(C)C)cc2)cc1, the activity falls from 83.4% to 69.1%.

Going from C#Cc1ccc([C@H]2C=C(C(=O)Nc3ccccc3)O[C@@H](OCc3ccc(CO)cc3)C2)cc1 to c1ccc(COc2ncnc3c2ncn3CCCNCC(c2ccccc2)c2ccccc2)cc1, the activity falls from 93.4% to 41.5%.
